The results in this text go back to PubChem BioAssay (Tox21).

Where “and” joins values, the source holds several entries; their conditions need not be identical. Equal values may be shown once. Inconclusive results are not listed. A call without a number means that no potency is given here. A structure can be active in one record and inactive in another. Calls of active or inactive are those of the source. The call rests on the fitted dose curve; in most records, active means well fitted cell-killing curve with a large enough effect in the repeat runs; inconclusive means weak or mixed curves; inactive means flat fitted curve, though single readings scatter.
Potency means the concentration at half of the fitted maximal effect.

A short description of the test: qHTS RealTime-Glo MT Cell Viability Assay in HepG2 cells - 24 hour (AID 1224867). Further: nearly all actives have a fitted effect of over 50% in size. To be noted: RealTime-Glo luminescence; series mostly up to 76.8 µM; activity change, negative = cytotoxicity: at the top concentration. The procedure, abridged:
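HepG2 cells were seeded at 600 cells/well together with NanoLuc luciferase and a cell-permeant prosubstrate, preincubated 5 h at 37 C/5% CO2, then pin-dosed with compounds in DMSO. Nonlytic luminescence from viable cells was read at each time point.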
In general terms: qHTS replaces the single test concentration by a dilution series.
Regarding `O=C(O)c1cn(-c2ccc(F)cc2)c2cc(N3CCNCC3)c(F)cc2c1=O`, the Potency result is “inactive”. Same read-out and setting: next, `CCCCC(CC)COC(=O)CC(C(=O)OCC(CC)CCCC)S(=O)(=O)O` (stereo not drawn): “inactive”; `NC(N)=Nc1nc(CSCC/C(N)=N/S(N)(=O)=O)cs1`: “inactive”. On the same count and under the same terms, next, `O=C(Oc1ccccc1)c1ccccc1O`: “inactive”. Consider `CCN1CCCC1CNC(=O)c1cc(S(=O)(=O)CC)c(N)cc1OC` (stereo not drawn), for which the “activity change, negative = cytotoxicity” value was 2.81% [at 35.3 µM] (inactive).

Consider `OCC(CO)N[C@H]1C[C@](O)(CO)[C@@H](O)[C@H](O)[C@H]1O`, for which the “activity change, negative = cytotoxicity” value was 0.548% [at 35.3 µM] (inactive). Turning to `CCCCCCCCCCCCCC[P+](CCCC)(CCCC)CCCC`, the Potency was 21.8 µM (active) and 13.8 µM (active). The same measure, in the same setting: next, `O=C(O)c1cccc(C(=O)O)c1`: “inactive”; `CC(=O)N[C@@H](CS)C(=O)O`: “inactive”; `CC1COC(=O)O1` (stereo not drawn): “inactive”. The same measure, in the same setting: next, `c1cc(C(c2ccc(OCC3CO3)cc2)C(c2ccc(OCC3CO3)cc2)c2ccc(OCC3CO3)cc2)ccc1OCC1CO1` (stereo not drawn): “inactive”.

Consider `NC(N)=NC(=O)Cc1c(Cl)cccc1Cl`, for which the “activity change, negative = cytotoxicity” value was 0.182% [at 35.3 µM] (inactive). The same measure, in the same setting: next, `CCCC(=O)c1ccccc1`: 2.38% (inactive). As for `C=C(C)C1CC=C(C)C(OC(C)=O)C1` (stereo not drawn), the Potency entry is “inactive”.

As to `CC(C)(C)NCC(O)COc1ccccc1OCC1CCCO1` (stereo not drawn), the “activity change, negative = cytotoxicity” value was 1.9% [at 35.3 µM] (inactive). With `c1ccc2n[nH]nc2c1`, the Potency result is “inactive”. The same measure, in the same setting: next, `CC(=O)OCCOCCOCCOC(C)=O`: “inactive”. The same measure, in the same setting: the entry for `COC(=O)/C=C/c1ccccc1` is “inactive”. With `Cc1scc2c1N(C(=O)CN1CCN(C)CC1)c1ccccc1NC2=O`, the “activity change, negative = cytotoxicity” value is 1.42% [at 35.3 µM] (inactive). Turning to `Oc1c(Cl)cc(Cl)c(Cl)c1Cc1c(O)c(Cl)cc(Cl)c1Cl`, the Potency entry was “inactive”.

As to `Nc1nc2ccccc2[nH]1`, the Potency result is “inactive”.

For `CCN(CC)C(=S)SSC(=S)N(CC)CC`, the Potency is 436 nM (active) and 398 nM (active) and inactive. Regarding `NCCCCCC(=O)O`, the “activity change, negative = cytotoxicity” value was -1.32% [at 35.3 µM] (inactive).

For the compound `O=C(O)CCc1ccccc1`, the “activity change, negative = cytotoxicity” value was 2.17% (inactive). `OCCN1CCNCC1`: the Potency entry is “inactive”. The same measure, in the same setting: next, `[Cl][In]([Cl])[Cl]`: “inactive”. On to `CC(C)CCOC(=O)c1ccc(N(C)C)cc1`, for which the “activity change, negative = cytotoxicity” value is -7.63% [at 35.3 µM] (inactive). `CCOC(=O)C(C)C(C)=O` (stereo not drawn): the “activity change, negative = cytotoxicity” value is 0.0779% (inactive). On to `CC(C)(C)c1cc(C(C)(C)C)c(O)c(C(C)(C)C)c1`, for which the Potency result is “inactive”. The same measure, in the same setting: next, `CCC[C@H](N[C@@H](C)C(=O)N1[C@H](C(=O)O)C[C@@H]2CCCC[C@@H]21)C(=O)OCC`: “inactive”.

For `CC(COc1ccccc1)N(CCCl)Cc1ccccc1` (stereo not drawn), the “activity change, negative = cytotoxicity” value was -12.2% [at 35.3 µM] (inactive). For the compound `O=C1CC2(CCCC2)CC(=O)N1CCCCN1CCN(c2ncccn2)CC1`, the Potency result was “inactive”.

In the case of `O=c1n(CC2CO2)c(=O)n(CC2CO2)c(=O)n1CC1CO1` (stereo not drawn), the Potency entry was “inactive”.
